# Laboratory results taken from PMC7862700, “An all-to-all approach to the identification of sequence-specific readers for epigenetic DNA modifications on cytosine”.
# Experiments:
# Assay in all cases: DAPPL (digital affinity profiling via proximity ligation, sequencing); 10 mM Tris-HCl pH 7.5, 50 mM NaCl, 1 mM DTT, 4% glycerol, room temperature, 30 min; GST-TFs on glutathione beads, 16-mer random dsDNA library, 0.1% formaldehyde crosslink after washing; high values mean tight binding
# [1] = target: T1, FLI1 (Homo sapiens, UniProt Q01543 1-452); settings: protein: recombinant; tags: N-terminal GST; dsDNA, one strand shown
# T1 sequence: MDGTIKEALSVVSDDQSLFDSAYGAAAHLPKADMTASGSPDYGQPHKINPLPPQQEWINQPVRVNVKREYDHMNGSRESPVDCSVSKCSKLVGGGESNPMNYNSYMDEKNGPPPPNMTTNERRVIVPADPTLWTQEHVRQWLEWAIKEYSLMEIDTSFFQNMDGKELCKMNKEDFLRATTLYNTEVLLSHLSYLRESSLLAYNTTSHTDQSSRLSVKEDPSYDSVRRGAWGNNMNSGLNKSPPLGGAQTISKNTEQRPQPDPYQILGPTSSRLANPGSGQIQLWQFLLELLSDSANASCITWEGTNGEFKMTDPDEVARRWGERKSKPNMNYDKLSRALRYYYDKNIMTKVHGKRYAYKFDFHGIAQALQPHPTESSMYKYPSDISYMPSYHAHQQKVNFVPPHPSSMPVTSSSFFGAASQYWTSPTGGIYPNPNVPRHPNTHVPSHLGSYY
# In short: (§1)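 Pools were built from human transcription factors expressed in yeast as GST fusions, captured on glutathione beads and DNA-barcoded, along with a tag-only sample. Incubation with 200 nmole of a 16-mer random double-stranded DNA library lasted 30 min at room temperature in Tris/NaCl/DTT/glycerol buffer, and was followed by washing, 0.1% formaldehyde crosslinking, proximity ligation, PCR amplification and Illumina NextSeq500 sequencing. Binding signal is the quotient of each hexamer's read frequency for a factor and its frequency for the tag-only sample.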
# [2] = target: T2, ELK1 (Homo sapiens, UniProt P19419 1-428); settings: protein: recombinant; tags: N-terminal GST; dsDNA, one strand shown
# T2 sequence: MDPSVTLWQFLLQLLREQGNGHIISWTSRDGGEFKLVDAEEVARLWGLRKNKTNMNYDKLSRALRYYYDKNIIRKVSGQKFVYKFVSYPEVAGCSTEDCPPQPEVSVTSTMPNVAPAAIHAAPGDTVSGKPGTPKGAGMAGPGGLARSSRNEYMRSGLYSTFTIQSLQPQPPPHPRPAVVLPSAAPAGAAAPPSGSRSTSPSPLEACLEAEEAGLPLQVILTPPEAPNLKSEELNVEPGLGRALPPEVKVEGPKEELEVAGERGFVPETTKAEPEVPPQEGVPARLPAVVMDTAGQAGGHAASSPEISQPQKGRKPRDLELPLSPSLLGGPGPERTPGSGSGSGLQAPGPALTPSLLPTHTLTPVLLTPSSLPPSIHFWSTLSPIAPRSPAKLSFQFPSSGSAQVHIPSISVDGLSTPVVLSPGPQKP
# In short: as §1
# [3] = target: T3, GABPA (Homo sapiens, UniProt Q06546 1-454); settings: protein: recombinant; tags: N-terminal GST; dsDNA, one strand shown
# T3 sequence: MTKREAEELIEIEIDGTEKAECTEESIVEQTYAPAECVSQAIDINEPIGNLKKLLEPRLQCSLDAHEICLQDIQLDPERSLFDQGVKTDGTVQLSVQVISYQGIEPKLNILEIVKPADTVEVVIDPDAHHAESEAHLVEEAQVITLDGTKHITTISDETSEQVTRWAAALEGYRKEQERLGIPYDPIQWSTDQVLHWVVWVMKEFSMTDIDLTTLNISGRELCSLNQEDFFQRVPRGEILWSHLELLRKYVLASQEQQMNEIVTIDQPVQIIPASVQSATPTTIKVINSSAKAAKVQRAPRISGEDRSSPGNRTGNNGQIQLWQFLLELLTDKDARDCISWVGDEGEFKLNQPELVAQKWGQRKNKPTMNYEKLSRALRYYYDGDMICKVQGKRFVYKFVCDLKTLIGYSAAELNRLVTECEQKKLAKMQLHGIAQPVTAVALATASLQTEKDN
# In short: as §1
# [4] = target: T4, ERG (Homo sapiens, UniProt P11308 1-479); settings: protein: recombinant; tags: N-terminal GST; dsDNA, one strand shown
# T4 sequence: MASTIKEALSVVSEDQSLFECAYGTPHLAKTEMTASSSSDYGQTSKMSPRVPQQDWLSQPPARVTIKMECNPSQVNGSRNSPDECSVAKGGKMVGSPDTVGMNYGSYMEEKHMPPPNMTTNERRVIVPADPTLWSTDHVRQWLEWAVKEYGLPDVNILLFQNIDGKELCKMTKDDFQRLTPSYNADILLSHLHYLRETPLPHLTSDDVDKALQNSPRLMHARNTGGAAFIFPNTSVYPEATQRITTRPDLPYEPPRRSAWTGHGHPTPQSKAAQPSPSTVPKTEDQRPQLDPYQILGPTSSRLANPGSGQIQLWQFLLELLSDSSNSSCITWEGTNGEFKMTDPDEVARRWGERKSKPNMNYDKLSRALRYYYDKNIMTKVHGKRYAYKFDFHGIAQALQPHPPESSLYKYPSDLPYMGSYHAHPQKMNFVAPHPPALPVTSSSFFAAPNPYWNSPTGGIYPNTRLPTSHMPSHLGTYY
# In short: as §1
# [5] = target: ELF1 (Homo sapiens, UniProt P32519 1-619); settings: protein: recombinant; tags: N-terminal GST; dsDNA, one strand shown
# ELF1, sequence (P32519 whole entry): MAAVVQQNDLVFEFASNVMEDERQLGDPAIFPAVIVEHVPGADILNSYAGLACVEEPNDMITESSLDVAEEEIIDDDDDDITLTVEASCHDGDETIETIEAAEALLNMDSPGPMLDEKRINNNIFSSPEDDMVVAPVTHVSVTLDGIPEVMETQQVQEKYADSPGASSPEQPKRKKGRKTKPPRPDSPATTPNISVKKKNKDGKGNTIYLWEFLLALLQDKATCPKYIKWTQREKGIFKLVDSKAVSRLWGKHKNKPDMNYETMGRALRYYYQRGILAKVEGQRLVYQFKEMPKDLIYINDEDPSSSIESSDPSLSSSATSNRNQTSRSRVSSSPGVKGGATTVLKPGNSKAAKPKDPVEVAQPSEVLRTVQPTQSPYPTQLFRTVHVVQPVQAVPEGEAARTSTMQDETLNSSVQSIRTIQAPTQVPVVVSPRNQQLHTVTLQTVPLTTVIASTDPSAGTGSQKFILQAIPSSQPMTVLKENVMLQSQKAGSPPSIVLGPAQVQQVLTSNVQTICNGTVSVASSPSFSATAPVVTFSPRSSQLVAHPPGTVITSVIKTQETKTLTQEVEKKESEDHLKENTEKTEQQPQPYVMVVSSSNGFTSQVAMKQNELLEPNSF
# In short: as §1
# [6] = target: T5, EHF (Homo sapiens, UniProt Q9NZC4 1-300); settings: protein: recombinant; tags: N-terminal GST; dsDNA, one strand shown
# T5 sequence: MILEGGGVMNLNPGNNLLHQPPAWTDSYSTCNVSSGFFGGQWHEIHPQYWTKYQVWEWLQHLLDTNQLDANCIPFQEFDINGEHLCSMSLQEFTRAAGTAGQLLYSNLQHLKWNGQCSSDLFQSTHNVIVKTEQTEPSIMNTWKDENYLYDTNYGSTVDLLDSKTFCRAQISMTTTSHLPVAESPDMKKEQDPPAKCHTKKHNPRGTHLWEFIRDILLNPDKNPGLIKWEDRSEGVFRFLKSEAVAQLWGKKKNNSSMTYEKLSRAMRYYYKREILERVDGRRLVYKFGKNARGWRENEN
# In short: as §1
# [7] = target: SPI1 (Homo sapiens, UniProt P17947 1-270); settings: protein: recombinant; tags: N-terminal GST; dsDNA, one strand shown
# In short: as §1
# [8] = target: SPIB (Homo sapiens, UniProt Q01892 1-262); settings: protein: recombinant; tags: N-terminal GST; dsDNA, one strand shown
# SPIB, sequence (Q01892 whole entry): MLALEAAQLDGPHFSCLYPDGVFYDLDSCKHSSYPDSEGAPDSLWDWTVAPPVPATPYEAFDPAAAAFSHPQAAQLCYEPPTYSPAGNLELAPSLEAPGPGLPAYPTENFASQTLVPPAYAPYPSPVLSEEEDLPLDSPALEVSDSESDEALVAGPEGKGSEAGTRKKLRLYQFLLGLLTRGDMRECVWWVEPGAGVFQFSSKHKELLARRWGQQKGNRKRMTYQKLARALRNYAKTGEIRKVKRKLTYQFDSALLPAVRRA
# In short: as §1
# [9] = target: T6, ELK3 (Homo sapiens, UniProt P41970 1-407); settings: protein: recombinant; tags: N-terminal GST; dsDNA, one strand shown
# T6 sequence: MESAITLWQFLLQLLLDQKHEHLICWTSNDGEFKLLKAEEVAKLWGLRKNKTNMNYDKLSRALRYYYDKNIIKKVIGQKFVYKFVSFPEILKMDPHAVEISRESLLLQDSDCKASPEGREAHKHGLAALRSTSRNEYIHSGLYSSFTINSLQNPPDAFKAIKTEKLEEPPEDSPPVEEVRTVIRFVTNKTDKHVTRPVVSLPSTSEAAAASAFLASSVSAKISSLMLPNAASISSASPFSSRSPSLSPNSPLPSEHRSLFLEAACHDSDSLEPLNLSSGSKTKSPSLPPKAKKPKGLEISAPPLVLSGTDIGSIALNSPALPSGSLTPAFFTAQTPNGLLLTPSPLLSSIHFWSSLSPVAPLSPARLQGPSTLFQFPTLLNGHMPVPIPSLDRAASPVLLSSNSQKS
# In short: as §1
# [10] = target: T7, FEV (Homo sapiens, UniProt Q99581 1-238); settings: protein: recombinant; tags: N-terminal GST; dsDNA, one strand shown
# T7 sequence: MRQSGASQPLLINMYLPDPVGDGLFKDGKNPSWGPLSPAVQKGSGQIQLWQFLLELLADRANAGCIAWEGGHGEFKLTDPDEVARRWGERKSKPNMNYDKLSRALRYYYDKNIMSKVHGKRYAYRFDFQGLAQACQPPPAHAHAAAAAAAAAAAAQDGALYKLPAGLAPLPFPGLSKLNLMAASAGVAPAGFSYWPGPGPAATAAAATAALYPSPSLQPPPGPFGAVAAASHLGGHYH
# In short: as §1
# [11] = target: ETV5 (Homo sapiens, UniProt P41161 1-510); settings: protein: recombinant; tags: N-terminal GST; dsDNA, one strand shown
# ETV5, sequence (P41161 whole entry): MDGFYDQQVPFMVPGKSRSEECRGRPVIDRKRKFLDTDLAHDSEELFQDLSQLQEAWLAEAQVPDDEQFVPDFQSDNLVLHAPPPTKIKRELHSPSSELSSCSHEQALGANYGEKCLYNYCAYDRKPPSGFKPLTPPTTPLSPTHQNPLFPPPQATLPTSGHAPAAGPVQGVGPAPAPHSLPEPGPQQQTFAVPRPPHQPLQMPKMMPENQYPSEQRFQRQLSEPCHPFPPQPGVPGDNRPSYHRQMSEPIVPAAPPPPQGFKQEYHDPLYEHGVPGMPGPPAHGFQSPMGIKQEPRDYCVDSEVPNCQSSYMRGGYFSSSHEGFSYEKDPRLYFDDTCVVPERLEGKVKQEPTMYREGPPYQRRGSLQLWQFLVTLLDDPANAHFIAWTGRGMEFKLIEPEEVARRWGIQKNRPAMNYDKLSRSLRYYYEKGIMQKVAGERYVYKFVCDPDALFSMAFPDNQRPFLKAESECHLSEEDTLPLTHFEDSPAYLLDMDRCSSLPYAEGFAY
# In short: as §1
# [12] = target: HSF1 (Homo sapiens, UniProt Q00613 1-529); settings: protein: recombinant; tags: N-terminal GST; chain copies: 3; dsDNA, one strand shown
# HSF1, sequence (Q00613 whole entry): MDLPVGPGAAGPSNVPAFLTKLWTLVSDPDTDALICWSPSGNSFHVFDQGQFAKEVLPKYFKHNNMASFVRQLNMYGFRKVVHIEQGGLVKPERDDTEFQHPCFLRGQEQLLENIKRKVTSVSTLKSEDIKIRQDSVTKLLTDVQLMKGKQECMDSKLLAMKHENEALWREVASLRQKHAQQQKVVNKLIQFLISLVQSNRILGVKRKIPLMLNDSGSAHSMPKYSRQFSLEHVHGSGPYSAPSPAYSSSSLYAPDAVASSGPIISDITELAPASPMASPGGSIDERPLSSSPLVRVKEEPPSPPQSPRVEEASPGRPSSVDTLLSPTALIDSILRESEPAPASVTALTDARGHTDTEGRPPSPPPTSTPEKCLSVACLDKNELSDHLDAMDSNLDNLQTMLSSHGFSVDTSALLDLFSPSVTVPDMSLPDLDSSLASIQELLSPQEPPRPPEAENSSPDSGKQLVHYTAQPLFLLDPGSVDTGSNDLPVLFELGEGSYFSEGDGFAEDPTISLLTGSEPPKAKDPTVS
# In short: as §1
# [13] = target: T8, SPIC (Homo sapiens, UniProt Q8N5J4 1-248); settings: protein: recombinant; tags: N-terminal GST; dsDNA, one strand shown
# T8 sequence: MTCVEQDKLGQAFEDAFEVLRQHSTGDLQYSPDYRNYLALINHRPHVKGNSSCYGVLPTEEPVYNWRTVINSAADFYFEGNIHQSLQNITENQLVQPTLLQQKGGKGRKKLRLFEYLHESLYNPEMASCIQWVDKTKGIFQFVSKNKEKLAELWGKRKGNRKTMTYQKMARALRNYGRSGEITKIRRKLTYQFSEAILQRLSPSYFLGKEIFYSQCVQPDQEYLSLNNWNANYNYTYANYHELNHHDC
# In short: as §1
# [14] = target: ELF4 (Homo sapiens, UniProt Q99607 1-663); settings: protein: recombinant; tags: N-terminal GST; dsDNA, one strand shown
# ELF4, sequence (Q99607 whole entry): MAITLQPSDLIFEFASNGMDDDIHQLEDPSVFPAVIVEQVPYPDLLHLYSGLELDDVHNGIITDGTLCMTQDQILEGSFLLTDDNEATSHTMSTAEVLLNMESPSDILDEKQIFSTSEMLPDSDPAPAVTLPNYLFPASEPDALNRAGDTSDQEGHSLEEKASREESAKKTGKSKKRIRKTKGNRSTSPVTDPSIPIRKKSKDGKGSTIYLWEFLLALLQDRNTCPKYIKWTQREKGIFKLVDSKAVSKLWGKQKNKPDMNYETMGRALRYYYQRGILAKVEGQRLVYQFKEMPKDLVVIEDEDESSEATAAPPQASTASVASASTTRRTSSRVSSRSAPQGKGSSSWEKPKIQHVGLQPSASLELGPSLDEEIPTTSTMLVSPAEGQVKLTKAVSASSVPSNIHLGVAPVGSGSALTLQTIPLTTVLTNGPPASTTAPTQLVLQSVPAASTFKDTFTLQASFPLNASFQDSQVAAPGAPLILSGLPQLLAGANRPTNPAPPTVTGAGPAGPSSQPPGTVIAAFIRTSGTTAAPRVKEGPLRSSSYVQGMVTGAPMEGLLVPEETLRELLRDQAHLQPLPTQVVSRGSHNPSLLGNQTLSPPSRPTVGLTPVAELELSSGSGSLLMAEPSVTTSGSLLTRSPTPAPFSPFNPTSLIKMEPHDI
# In short: as §1
# [15] = target: T9, ELK4 (Homo sapiens, UniProt P28324-2 1-405); settings: protein: recombinant; tags: N-terminal GST; dsDNA, one strand shown
# T9 sequence: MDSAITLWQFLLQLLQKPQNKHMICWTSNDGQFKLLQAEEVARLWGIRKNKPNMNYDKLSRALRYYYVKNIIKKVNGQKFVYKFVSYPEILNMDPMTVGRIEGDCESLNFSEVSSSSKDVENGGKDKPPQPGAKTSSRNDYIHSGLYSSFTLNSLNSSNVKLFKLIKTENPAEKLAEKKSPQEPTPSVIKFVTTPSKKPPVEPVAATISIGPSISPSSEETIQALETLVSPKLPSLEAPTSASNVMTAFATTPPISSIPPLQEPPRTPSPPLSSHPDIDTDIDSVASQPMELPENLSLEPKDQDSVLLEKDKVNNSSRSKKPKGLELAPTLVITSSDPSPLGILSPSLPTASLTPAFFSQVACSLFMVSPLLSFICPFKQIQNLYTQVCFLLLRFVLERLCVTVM
# In short: as §1
# [16] = target: T10, ETV2 (Homo sapiens, UniProt O00321 1-342); settings: protein: recombinant; tags: N-terminal GST; dsDNA, one strand shown
# T10 sequence: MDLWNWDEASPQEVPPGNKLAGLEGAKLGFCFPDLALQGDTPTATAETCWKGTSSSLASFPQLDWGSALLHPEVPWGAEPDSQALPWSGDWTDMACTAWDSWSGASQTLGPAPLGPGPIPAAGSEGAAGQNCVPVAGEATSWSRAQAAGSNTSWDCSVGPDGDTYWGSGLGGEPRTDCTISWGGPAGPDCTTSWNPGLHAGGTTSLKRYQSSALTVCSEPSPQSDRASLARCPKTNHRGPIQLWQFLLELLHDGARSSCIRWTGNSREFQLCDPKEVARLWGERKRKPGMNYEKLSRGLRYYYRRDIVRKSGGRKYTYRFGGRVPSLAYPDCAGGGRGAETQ
# In short: as §1
# [17] = target: T11, ELF3 (Homo sapiens, UniProt P78545 1-371); settings: protein: recombinant; tags: N-terminal GST; dsDNA, one strand shown
# T11 sequence: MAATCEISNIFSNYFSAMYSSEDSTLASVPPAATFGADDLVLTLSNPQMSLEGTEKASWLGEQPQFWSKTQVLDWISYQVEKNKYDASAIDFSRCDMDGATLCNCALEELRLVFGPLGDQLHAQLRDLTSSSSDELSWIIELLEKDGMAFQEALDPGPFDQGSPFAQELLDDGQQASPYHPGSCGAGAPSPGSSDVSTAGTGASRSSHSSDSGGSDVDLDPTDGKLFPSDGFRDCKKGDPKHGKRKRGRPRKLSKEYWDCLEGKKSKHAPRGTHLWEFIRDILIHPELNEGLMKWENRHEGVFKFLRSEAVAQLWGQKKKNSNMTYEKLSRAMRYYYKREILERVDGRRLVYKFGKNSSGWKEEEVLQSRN
# In short: as §1
# [18] = target: CRX (Homo sapiens, UniProt O43186 1-299); settings: protein: recombinant; tags: N-terminal GST; dsDNA, one strand shown
# CRX, sequence (O43186 whole entry): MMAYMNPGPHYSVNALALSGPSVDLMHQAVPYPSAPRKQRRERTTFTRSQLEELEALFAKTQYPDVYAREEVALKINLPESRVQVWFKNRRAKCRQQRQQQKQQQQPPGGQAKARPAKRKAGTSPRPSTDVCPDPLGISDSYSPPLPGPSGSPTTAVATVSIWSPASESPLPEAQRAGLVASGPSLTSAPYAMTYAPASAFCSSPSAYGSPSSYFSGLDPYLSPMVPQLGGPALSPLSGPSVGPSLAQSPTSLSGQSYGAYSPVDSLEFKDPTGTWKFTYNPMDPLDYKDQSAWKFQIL
# In short: as §1
# [19] = target: ETV1 (Homo sapiens, UniProt P50549 1-477); settings: protein: recombinant; tags: N-terminal GST; dsDNA, one strand shown
# ETV1, sequence (P50549 whole entry): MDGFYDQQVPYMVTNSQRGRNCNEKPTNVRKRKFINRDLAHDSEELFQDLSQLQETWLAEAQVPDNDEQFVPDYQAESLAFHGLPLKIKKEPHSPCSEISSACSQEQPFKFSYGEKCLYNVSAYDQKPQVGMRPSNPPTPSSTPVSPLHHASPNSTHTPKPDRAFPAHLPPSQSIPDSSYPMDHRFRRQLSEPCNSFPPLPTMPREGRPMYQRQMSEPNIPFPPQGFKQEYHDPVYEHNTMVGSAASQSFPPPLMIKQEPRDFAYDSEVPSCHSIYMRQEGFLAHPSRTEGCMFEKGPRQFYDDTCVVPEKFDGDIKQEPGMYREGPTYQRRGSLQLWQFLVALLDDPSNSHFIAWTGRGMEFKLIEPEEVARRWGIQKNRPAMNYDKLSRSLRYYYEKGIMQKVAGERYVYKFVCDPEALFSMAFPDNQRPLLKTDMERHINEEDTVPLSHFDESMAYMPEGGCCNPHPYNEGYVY
# In short: as §1
sequence,measurement,setting,value
ACAATT,binding signal,[1],"1.33 fold enrichment (6-mer frequency, TF over GST control)"
same,binding signal,[2],"1.27 fold enrichment (6-mer frequency, TF over GST control)"
same,binding signal,[3],"1.15 fold enrichment (6-mer frequency, TF over GST control)"
same,binding signal,[4],"1.32 fold enrichment (6-mer frequency, TF over GST control)"
same,binding signal,[5],"1.32 fold enrichment (6-mer frequency, TF over GST control)"
same,binding signal,[6],"1.23 fold enrichment (6-mer frequency, TF over GST control)"
same,binding signal,[7],"1.23 fold enrichment (6-mer frequency, TF over GST control)"
same,binding signal,[8],"1.2 fold enrichment (6-mer frequency, TF over GST control)"
same,binding signal,[9],"1.25 fold enrichment (6-mer frequency, TF over GST control)"
same,binding signal,[10],"1.27 fold enrichment (6-mer frequency, TF over GST control)"
same,binding signal,[11],"1.33 fold enrichment (6-mer frequency, TF over GST control)"
same,binding signal,[12],"1.18 fold enrichment (6-mer frequency, TF over GST control)"
same,binding signal,[13],"1.17 fold enrichment (6-mer frequency, TF over GST control)"
same,binding signal,[14],"1.25 fold enrichment (6-mer frequency, TF over GST control)"
same,binding signal,[15],"1.26 fold enrichment (6-mer frequency, TF over GST control)"
same,binding signal,[16],"1.29 fold enrichment (6-mer frequency, TF over GST control)"
same,binding signal,[17],"1.35 fold enrichment (6-mer frequency, TF over GST control)"
same,binding signal,[18],"1.13 fold enrichment (6-mer frequency, TF over GST control)"
same,binding signal,[19],"1.24 fold enrichment (6-mer frequency, TF over GST control)"
